SMILES strings stand for the structures. “And” between values parts separate entries of the source, which are not always exact repeats. Equal entries are not always repeated. The source made the active and inactive calls.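 How the source made its calls, unless noted: active means compounds whose cell count with miR-34 switched on is under 0.7 times the count with it off; inactive means the rest.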

A short description of experiment [1]: Wnt pathway potentiators raising nuclear beta-catenin – imaging, WNT3A-conditioned medium, mouse C2C12, NPC library, primary screen (AID 1117326; in the data active means nuclear beta-catenin stimulation mostly above about 4.2%, no sharp cut-off; inactive means mostly below about 10%). The settings on record: stronger effect = higher value.
Experiment [2] in a line: stimulators of insulin release from INS-1E, primary screen, cell-based, 5 mM glucose, NPC library (AID 1117329;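 active means compound raises insulin release from rat beta cells at 5 mM glucose, no numeric limit stated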). The settings on record: rat INS-1E insulin secretion, at 10 µM, stronger effect = higher value.
Experiment [3] in a line: growth inhibition of GSK3B-pretreated HCT116 cells – cell-based, CellTiter-Glo, 0.2 to 20 µM (AID 1117336;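 active means compounds lowering colon cancer cell viability after pretreatment blocking the GSK3B kinase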). To be noted: HCT116 viability after GSK3B inhibitor, at 20 µM, stronger effect = higher value. For orientation: In ATP-based viability assays light output follows the ATP content of the culture.
The nature of experiment [4]: inhibition of endothelial tube formation, primary screen, imaging, VEGF stimulated, CD31 staining, tube area, NPC library (AID 1117340;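 active means compound that reduces growth-factor-driven endothelial tube area in a mixed cell culture, no cutoff stated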). To be noted: VEGF-stimulated ADSC/ECFC co-culture, at 10 µM, stronger effect = higher value.
Experiment [5] can be described thus: GLP1 release stimulators, primary, NCI-H716, NPC library (AID 1117341;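 active means compound raises GLP1 secretion from the human gut endocrine cells, with no numeric limit stated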). The settings on record: NCI-H716 cells, at 10 µM, stronger effect = higher value.
Experiment [6] is described as follows: HCT116 colon cancer cell growth inhibition, primary screen, CellTiter-Glo luminescence, NPC library (AID 1117342;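 active means compounds that lower survival of HCT116 colon cancer cells in the luminescence readout, no numeric limit stated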). To be noted: at 20 µM (top of the series).
A short description of experiment [7]: reduced SW480 viability measured with CellTiter-Glo, NPC library, primary (AID 1117343;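 active means compounds that lower viability of the colon cancer cells in the luminescence readout, with no numeric limit stated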). To be noted: CellTiter-Glo luminescence; at 20 µM (top of the series) unless noted.
The nature of experiment [8]: NPC library primary testing for decreased DLD-1 cell viability via CellTiter-Glo (AID 1117346;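 active means compounds that lower survival of DLD-1 colon cancer cells in the luminescence readout, no cutoff given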). The settings on record: DLD-1 viability, CellTiter-Glo luminescence; at 20 µM (top of the series).
Experiment [9] concerns Aerobactin synthetase IucA (Klebsiella pneumoniae). The experiment can be described thus: inhibition of K. pneumoniae IucA enzyme – biochemical, Tocris library, absorbance (AID 1345561; call rule not given here;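 further: 100% = enzyme without compound and 0% = no enzyme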). To be noted: purified IucA enzyme assay, absorbance (OD) read-out; stronger effect = lower value;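 tested at 8 µM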.
The nature of experiment [10]: viability loss with induced miR-34 in A549 – imaging, A549 dox-inducible miR-34, nuclei and caspase counts, primary screen (AID 1347080). To be noted: A549 miR-34 inducible, Hoechst nuclei count, 48 h.
Experiment [11] in a line: galactose survival enhancers in mitochondrial complex I cybrids – cell-based, galactose medium, ATP luminescence, primary screen (AID 1645843;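 active means z-score of at least 1.8 in each of two replicates, scored against plate mean and spread of sample wells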;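 further: positive z means more ATP and so rescue of galactose-driven cybrid death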). The settings on record: complex I mutant cybrid cells, 72 h, stronger effect = higher value.
A short description of experiment [12]: MELAS cybrid and Rieske KO viability enhancers – cell-based, MELAS cybrids, Rieske KO mouse fibroblasts, CellTiter-Glo, primary screen (AID 1508586;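 active means mean z-score across replicates of 1.96 or higher in either the MELAS or the Rieske mutant cell line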;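 further: z relative to plate mean and SD of compound and empty wells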). To be noted: low glucose.
Setting [13] is: stronger effect = lower value, cell number ratio, induced over uninduced.
The mark [14] stands for this setting: measured here: relative caspase fold change +Dox/-Dox.
[15] abbreviates: measured here: total cells with miR-34 induction, stronger effect = lower value.
Where [16] appears, read: measured here: total cells without miR-34 induction.

Usually remaining activity stands for the signal under treatment as a percentage of the control signal. `c1cc(CN2CCCCC2)cc(OCCCNc2nc3ccccc3s2)c1`: the nuclear beta-catenin stimulation in [1] (at 10 µM) was 3.6% (inactive); in [1] (stimulation, at 2 µM), 0.7%. In experiment [2], the insulin secretion stimulation was 32.8% (active). For the same molecule, the viability decrease in [3] is 29.5% (inactive). Also, in [4], the tube area decrease was 22.6% (inactive). Moreover, the GLP1 secretion stimulation in experiment [5] was 0.5% (inactive). Further, the inhibition of viability in experiment [6] is 53.3% (active). For the same molecule, the values for the viability decrease (inhibition) in [7] and in experiment [8] were -462% (inactive) and 58.6% (active), respectively. Besides, the remaining activity in experiment [9] is 120% (inactive). The fold change in [10] (setting [13]) is 1.11 (inactive) and 0.901 (inactive); in experiment [10] (setting [14]) it was 0.913 and 0.9. The cell count in experiment [10] (setting [15]) is 7430 and 7110; in [10] (setting [16]), 6660 and 7890. Also, in experiment [11], the z-score was -1.34 (inactive) and -0.8 (inactive).
Turning to `FC(F)(F)c1ccccc1-n1ccnc1`, the nuclear beta-catenin stimulation in [1] (at 10 µM) is 1.3% (inactive); in experiment [1] (stimulation, at 2 µM), -0.4%. Besides, the insulin secretion stimulation in experiment [2] is 1.7% (inactive). In experiment [3], the viability decrease is 2% (inactive). For the same molecule, the tube area decrease in experiment [4] is -7.9% (inactive). Besides, in experiment [5], the GLP1 secretion stimulation was -1.9% (inactive). Moreover, the inhibition of viability in [6] was 2.03% (inactive). Moreover, the viability decrease (inhibition) in [7] was -83.5% (inactive); in experiment [8], 4.5% (inactive). Besides, in [9], the remaining activity was 102% (inactive). The fold change in experiment [10] (setting [13]) was 0.976 (inactive) and 0.948 (inactive) and 0.969 (inactive); in [10] (setting [14]), 1.92 and 1.05 and 0.962. In addition, the cell count in experiment [10] (setting [15]) was 9410 and 5980 and 9120; in [10] (setting [16]) it was 9640 and 6310 and 9410. For the same molecule, in experiment [11], the z-score was 0.425 (inactive) and 1.96 (inactive).
For `C[C@H]1O[C@H](O[C@H]2[C@H](O)[C@@H](O)[C@@H](O[C@H]3[C@H](O)[C@@H](O)[C@H](O)O[C@@H]3CO)O[C@@H]2CO)[C@H](O)[C@@H](O)[C@@H]1N[C@H]1C=C(CO)[C@@H](O)[C@H](O)[C@H]1O`, the nuclear beta-catenin stimulation in experiment [1] (at 10 µM) was -0.6% (inactive); in [1] (stimulation, at 2 µM), -1.1%. Further, the insulin secretion stimulation in experiment [2] is 0.7% (inactive). Further, the viability decrease in [3] was -5.3% (inactive). In addition, in experiment [4], the tube area decrease was -8.2% (inactive). In addition, the GLP1 secretion stimulation in experiment [5] is -2.2% (inactive). Moreover, the inhibition of viability in [6] is 18.9% (inactive). Further, the viability decrease (inhibition) in [7] is -0.4% (inactive); in [8] it was -0.5% (inactive). The remaining activity in experiment [9] was 108% (inactive). Besides, the fold change in [10] (setting [13]) is 0.838 (inactive); in experiment [10] (setting [14]), 1.97. Further, the cell count came to 7710 in experiment [10] (setting [15]) and 9210 in [10] (setting [16]). Also, the z-score was -0.1 (inactive) in experiment [12] (MELAS cybrid survival, CellTiter-Glo 48 h, stronger effect = higher value); -0.573 in experiment [12] (Rieske KO mouse fibroblast survival, CellTiter-Glo 72 h); 0.18 (inactive) in [11].
For the molecule `NC(=O)n1c(O)c(C(=O)c2cccs2)c2cc(Cl)ccc21`, the nuclear beta-catenin stimulation was -0.2% (inactive) in experiment [1] (at 10 µM) and -0.7% in experiment [1] (stimulation, at 2 µM). Besides, the insulin secretion stimulation in experiment [2] was 0.2% (inactive). In addition, in experiment [3], the viability decrease was 106% (active). The tube area decrease in experiment [4] was 58.6% (active). In experiment [5], the GLP1 secretion stimulation is -0.5% (inactive). Moreover, the inhibition of viability in experiment [6] was 102% (active). In addition, the viability decrease (inhibition) in [7] was 128% (active); in [8] it was 97.5% (active). In addition, the remaining activity in experiment [9] was 121% (inactive). Further, the fold change is 0.969 (inactive) in experiment [10] (setting [13]) and 1.95 in experiment [10] (setting [14]). Further, the cell count in experiment [10] (setting [15]) is 7020; in experiment [10] (setting [16]), 7250. For the same molecule, the z-score in experiment [11] is -0.475 (inactive).
`CC[N+](CC)(CC)CCOc1ccc(/C=C/c2ccccc2)cc1`: the nuclear beta-catenin stimulation in experiment [1] (at 10 µM) is 0.4% (inactive); in [1] (stimulation, at 2 µM), -0.8%. Besides, the insulin secretion stimulation in experiment [2] was 1.3% (inactive). Besides, in experiment [3], the viability decrease is -35.4% (inactive). The tube area decrease in experiment [4] is 82.5% (active). The GLP1 secretion stimulation in experiment [5] was -1.8% (inactive). Moreover, the inhibition of viability in [6] was 46.8% (inactive). Further, the viability decrease (inhibition) in [7] is -6% (inactive); in experiment [8] it was 56.2% (active). Moreover, the remaining activity in experiment [9] was 112% (inactive). The fold change is 1.12 (inactive) and 0.929 (inactive) in [10] (setting [13]); 0.542 and 0.715 in experiment [10] (setting [14]). Further, the cell count in experiment [10] (setting [15]) is 2640 and 2410; in experiment [10] (setting [16]), 2350 and 2590. For the same molecule, the z-score in experiment [11] was -1.29 (inactive) and -0.77 (inactive).

The record behind these values is PubChem BioAssay.
